Reference: PubChem BioAssay (NCI)
About 83,000 compounds went through this panel and 20% of them were active in at least one assay; those are over-represented in the sample as a whole.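 The test compound was applied at a single concentration to cells in 96-well plates for 48 hours, and percent growth was recorded.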 Calls of active or inactive are those of the source. How the source made its calls: active means growth percent below 10; inactive means the rest.

tested on: HL-60(TB) leukemia; assay: NCI-60 one-dose screen, 48 h (100 = growth as untreated, 0 = no growth, -100 = all killed); conditions: 10 µM unless noted

Row | SMILES | growth
1 | CN1CCC2(CC1)NC(=O)c1c(c3ccc(Cl)c(Cl)c3n1C)C2C#N (stereo not given) | 70.8% (inactive)
2 | CCCCCCCCN(CCCCCCCC)CCCCCCCCCN1CCCc2cc(OC)ccc21 | 89.6% (inactive)
3 | C=CCNC(=O)c1ccc(OC)cc1 | 87.7% (inactive)
4 | O=C(C=C=Nc1ccccc1)C(=O)N=C=Cc1ccccc1 | -26% (active)
5 | C=CCN1C(=O)/C(=c2\sc3n(c2=O)C2C(NN=3)N(CC)C(=O)N2CC)c2ccccc21 (stereo not given) | -17.4% (active)
6 | O=C(O)c1cn(C2CC2)c2cc(N3CCN(C(=O)C[n+]4ccccc4)CC3)c(F)cc2c1=O | 112% (inactive)
7 | COc1ccc(-c2cn[nH]c2-c2cc(OC)c3c(c2)OCCO3)cc1 | -33.2% (active)
8 | CN1C(=O)/C(=C/c2ccc(C(=O)Nc3ncc(Cc4cccc(C(F)(F)F)c4)s3)cc2)SC1=S | 43.3% (inactive)
9 | C=CCN=c1sc(-c2ccc3ccccc3c2)cn1NC(=O)c1cc2ccc1CCc1ccc(cc1)CC2 | 49.2% (inactive)
10 | COC1C(O)CC(OC2CC(OC3CC(O[C@@H]4C(=O)c5c(cc6cc(OC7CC(OC8CC(O)C(O)C(C)O8)C(O)C(C)O7)c(C)c(O)c6c5O)CC4[C@H](OC)C(=O)C(C)=O)OC(C)C3O)OC(C)C2O)OC1C (stereo not given in full) | -18.6% (active)
11 | CC(C)COC(=O)NC(C)(C)C | 85.2% (inactive)
12 | COc1cc2c(Oc3ccc(NC(=O)C4(C(=O)Nc5ccc(F)cc5)CC4)cc3F)ccnc2cc1OCCCN1CCOCC1 | -21.4% (active)
13 | CCOC(=O)c1cc(C(=O)c2cc(OC)c(OC)c(OC)c2)n2c1ccc1c3cccnc3ccc12 | 13.3% (inactive)
14 | COc1cc(NS(=O)(=O)c2ccc(N)cc2)ncn1 | 105% (inactive)
15 | COc1ccc(C2=C(c3cccc(OC)c3)C(=O)c3ccc(C)nc3C2=O)cc1 | 41.1% (inactive)
16 | [O-]/[N+](=C\C=C\c1ccccc1)c1ccccc1 | 82.3% (inactive)
17 | CCCCOc1ccc(/C=N/Nc2cc(C)nc3ccc(Br)cc23)cc1 | 1.52% (active)
18 | O=C1Nc2ccccc2/C1=C/c1cn(C[C@@H](O)Cn2c3ccccc3c(=O)c3ccccc32)c2ccccc12 | 82% (inactive)
19 | CCOC(=O)CC1C(COC(=O)NC)OC(n2cnc3c(NC(=O)Nc4ccccc4)ncnc32)C1O[Si](C)(C)C(C)(C)C (stereo not given) | 23.5% (inactive)
20 | C/C=C(\C)C(=O)N[C@H]1CC[C@]2(C)C3CC[C@@]4(C)C(CC[C@@H]4C(C)N(C)C)C3CCC2[C@H]1OC(C)=O (stereo not given in full) | 18.2% (inactive)

Row | SMILES | growth
21 | CC(C)c1ccc2nc3ccc(C(=O)NCCN4CCN(c5ccccc5)CC4)cn3c(=O)c2c1 | 74.9% (inactive)
22 | CC(=O)Nc1c(Cl)cc(Cl)c2c1Cc1cc([N+](=O)[O-])ccc1-2 | 89.8% (inactive)
23 | C(=C\c1n(Cc2ccc3ccccc3c2)c(-c2ccccc2)c(-c2ccccc2)[n+]1Cc1ccc2ccccc2c1)/c1ccccc1 | -42% (active)
24 | C=C1SC(=Nc2c(C)cccc2C)N(c2nc(Cl)nc(Cl)n2)C12CCCCC2 | 100% (inactive)
25 | O=C(O)C1[S][Sb]([CH](C(=O)O)[CH](C(=O)O)[Sb]2[S]C(C(=O)O)C(C(=O)O)[S]2)[S]C1C(=O)O (stereo not given) | 94.3% (inactive)
26 | COc1cc(-c2nccc3[nH]c(-c4ccc5cc[nH]c5c4)nc23)cc(OC)c1OC | -48.7% (active)
27 | COC(=O)Cn1c2c(c3c(OC)cccc31)C(=O)c1ccccc1-2 | 75.6% (inactive)
28 | CCn1cc(C(=O)O)c(=O)c2cc(F)c(N3CCN(CC(=O)Nc4ccc(/C(C)=N/OC)cc4)CC3)cc21 | 90.9% (inactive)
29 | COC(=O)c1c2c(c(C)[n+]([O-])c1C)C(=O)C(NCc1cccc(OC)c1)=CC2=O | -52.2% (active)
30 | COc1ccc(-c2nc(SCC(C)C)nc(Nc3ccc(C)cc3)c2C#N)cc1 | 92.3% (inactive)
31 | C=C1C(=O)O[C@H]2[C@H]1CC/C(COC(=O)NCc1cc(OC)c(OC)c(OC)c1)=C\CC[C@@]1(C)O[C@@H]21 | 11.5% (inactive)
32 | CC1(C)CC[C@]23CC[C@]4(C)[C@H](CC[C@@H]5[C@@]6(C)C/C(=C/c7ccncc7)C(=O)C(C)(C)[C@@H]6CC[C@]54C)[C@H]2[C@H]1OC3 | 61% (inactive)
33 | O=S(=O)(c1ccccc1)N1CCCc2ccccc21 | 103% (inactive)
34 | Cc1ccc(/C=N/NC(=O)CSc2nc3ccccc3c(=O)n2Cc2ccc(S(N)(=O)=O)cc2)cc1 | 97.8% (inactive)
35 | Cc1c(C(=O)/C=C/Nc2c(Cl)cc(S(N)(=O)=O)cc2Cl)sc2nc3ccccc3n12 | 101% (inactive)
36 | Cc1cccc2c1NC(=O)[C@@]21[C@H](C(=O)c2ccccc2)[C@]2(C(=O)Nc3ccccc32)[C@H]2CCCN21 | 14.6% [100 µM] (inactive)
37 | CN(C)c1cnccn1 | 90.3% (inactive)
38 | C#CCN1C(=O)/C(=c2\sc3n(c2=O)NC2C(N=3)N(CC)C(=O)N2CC)c2ccccc21 (stereo not given) | -34.3% (active)
39 | C=C1C[C@@]2(C)C(CC[C@]3(C)C2CC=C2C4CC(C)(C)C[C@@H](OC(=O)/C(C)=C\C)[C@]4(C(=O)O)CC[C@]23C)C(C)(C)C1=O (stereo not given in full) | -32.4% (active)
40 | O=Cc1ccc(Cl)c(Cl)c1 | 106% (inactive)
